Pol kappa inh-1 = qHTS for Inhibitors of Polymerase Kappa; AID 588579, 2011; actives 0.53% (n = 400,000); DNA polymerase kappa (Homo sapiens), Q9UBT6; Potency, µM (top dose mostly 107 µM), actives largely listed as inhibitors; purified Pol kappa, fluorescent DNA synthesis assay, 10 min
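First, compounds were pin-transferred onto 10 nM Pol kappa. After 15 min at room temperature, substrate was added to 50 nM final. Fluorescence was then measured kinetically at 0 and 10 min.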
POLI inh = qHTS for Inhibitors of Polymerase Iota; Pol iota fluorescent replication assay, 10 min; AID 588590, 2011; Potency, µM (highest dose often 115 µM), most hits filed as inhibitors; DNA polymerase iota (Homo sapiens), Q9UNA4; actives 1% (n = 390,000)
Target sequence (Q9UNA4 whole entry, looked up): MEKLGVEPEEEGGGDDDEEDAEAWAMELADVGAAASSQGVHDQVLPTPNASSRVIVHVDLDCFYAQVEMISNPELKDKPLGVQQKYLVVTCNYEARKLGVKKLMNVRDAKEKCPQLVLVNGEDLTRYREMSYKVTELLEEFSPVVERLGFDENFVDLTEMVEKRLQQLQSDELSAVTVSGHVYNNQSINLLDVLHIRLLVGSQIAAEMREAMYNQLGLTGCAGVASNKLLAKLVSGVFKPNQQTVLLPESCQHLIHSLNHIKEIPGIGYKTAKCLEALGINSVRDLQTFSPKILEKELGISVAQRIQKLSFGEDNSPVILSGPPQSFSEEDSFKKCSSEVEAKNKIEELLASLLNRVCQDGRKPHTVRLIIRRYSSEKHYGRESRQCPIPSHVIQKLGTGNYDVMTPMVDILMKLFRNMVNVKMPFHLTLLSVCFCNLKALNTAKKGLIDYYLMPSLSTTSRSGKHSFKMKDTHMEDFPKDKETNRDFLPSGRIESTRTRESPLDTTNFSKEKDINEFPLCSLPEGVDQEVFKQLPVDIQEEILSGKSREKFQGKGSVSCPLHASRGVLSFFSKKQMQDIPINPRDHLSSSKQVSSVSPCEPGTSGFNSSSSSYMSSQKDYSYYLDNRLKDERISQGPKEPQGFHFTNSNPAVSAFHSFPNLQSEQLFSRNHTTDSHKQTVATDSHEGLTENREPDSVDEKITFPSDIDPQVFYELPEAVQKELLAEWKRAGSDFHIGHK
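Fluorescent replication assay read twice, at 0 min and 10 min after adding 50 nM (final) substrate. Enzyme (10 nM) and compounds were first incubated 15 min at room temperature; enzyme-free buffer wells were negative controls.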
WRN inhibitor = qHTS for Inhibitors of WRN Helicase; actives 0.46% (n = 360,000); WRN helicase unwinding, fluorescent forked duplex, kinetic; Potency, µM (top dose mostly 114 µM), hits mostly inhibitors; Bifunctional 3'-5' exonuclease/ATP-dependent helicase WRN (Homo sapiens), Q14191; further: nearly all actives have a fitted effect of over 55% in size
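Primary qHTS, 1536-well format. 20 nM WRN + compound, 15 min RT; start with 100 nM forked fluorophore/quencher duplex, 2 mM ATP (final); kinetic read ex 525/em 598 nm.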
Pol eta inh-1 = qHTS for Inhibitors of Polymerase Eta. recombinant Pol eta, fluorescent DNA replication assay. Potency, µM (series often up to 114 µM), usual class: inhibitors. actives 1.2% (n = 390,000)
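Pol eta (10 nM) was preincubated with compounds for 15 min at room temperature, after which fluorescent replication substrate (50 nM final) was added to start the reaction. Fluorescence was read kinetically at 0 and 10 min.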
FEN1 inh = qHTS Assay for the Inhibitors of Human Flap endonuclease 1 (FEN1) | P39748 | Recombinant FEN1 flap cleavage, fluorescence, 15 min | Potency, µM (highest dose often 114 µM), actives largely listed as inhibitors | actives 0.35% (n = 390,000); further: nearly all actives have a fitted effect of over 65% in size
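FEN1 at 10 nM preincubated with compounds 15 min at room temperature, then flap DNA substrate added at 50 nM final. Signal read at 0 and 15 min; concentration-response fitted with four-parameter Hill equation.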
Pol beta inh = qHTS Assay for Inhibitors of DNA Polymerase Beta | AID 485314, 2010 | P06746 | Potency, µM (doses to about 114 µM), hits mostly inhibitors | Pol beta primer extension/strand displacement, fluorescence kinetic | actives 1.3% (n = 340,000)
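Pol beta (10 nM) was preincubated with compound for 15 min at room temperature. The reaction was then started with 50 nM substrate and read immediately and after a further 10 min at room temperature.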
PGK validate = qHTS for inhibitors of Phosphogylcerate Kinase: Hit Validation Screen; shares compounds with Pol kappa inh-1; TbPGK coupled GAPDH assay, Kinase-Glo luminescence; Potency, µM (highest dose often 57.5 µM), actives largely listed as inhibitors; actives 79% (n = 500); AID 686980, 2013; further: nearly all actives have a fitted effect of over 65% in size
POLI cherry-pick = qHTS for Inhibitors of Polymerase Iota: Confirmatory Assay for Cherry-picked Compounds. shares compounds with Pol kappa inh-1. Pol iota primer extension, TAMRA/BHQ fluorescence. Potency, µM, actives largely listed as inhibitors. actives 77% (n = 1,500). AID 720496, 2013
GALK confirm = Confirmation Assay for Inhibitors of Human Galactokinase (GALK) | shares compounds with Pol eta inh-1 | purified GALK, Kinase-Glo ATP depletion luminescence | Potency, µM (titrated, usually from 115 µM), usual class: inhibitors | actives 70% (n = 150) | AID 2015, 2009
GALK redox cs = Confirmatory Assay for Inhibitors of Human Galactokinase (GALK): Phenol-HRP redox assay counterscreen. actives 40% (n = 150). Potency, µM (highest dose often 115 µM), usual class: inhibitors. Phenol red-HRP H2O2 redox cycling, absorbance 600 nm. AID 2035, 2009. shares compounds with Pol eta inh-1
HEK293 viability = Secondary Assay for Inhibitors of Human Galactokinase (GALK): HEK-293 Cell Viability Assay; HEK-293 viability, ATP luminescence (CellTiter-Glo), 24/48 h; actives 10% (n = 170); Potency, µM (top dose mostly 46.1 µM), most hits filed as inhibitors; AID 2547, 2010; shares compounds with Pol eta inh-1
Pol kappa inh-2 = qHTS for Inhibitors of Polymerase Kappa: Confirmatory Assay for Cherry-picked Compounds | shares compounds with Pol eta inh-1 | purified Pol-kappa, fluorescent strand-displacement substrate | Potency, µM, actives largely listed as inhibitors | actives 76% (n = 920) | AID 720501, 2013
Pol eta inh-2 = qHTS for Inhibitors of Polymerase Eta: Confirmatory Assay for Cherry-picked Compounds. shares compounds with Pol eta inh-1. Pol eta primer extension, TAMRA/BHQ fluorescence, 10 min. Potency, µM, actives largely listed as inhibitors. actives 64% (n = 2,600)
A number is an active result; – = inactive; ? = inconclusive; · = no result shown; [ ] = dose if it differs, or a comment. In the library only some 2.4% were active in any assay of this set; here they are far more common. The call rests on the fitted dose curve; in most records, active means well fitted curve in the direction sought with a large enough effect; inconclusive means small, poorly fitted or top-dose-only effect, or another doubt; inactive means no such curve, though single readings can be large; an effect the other way counts as inactive or inconclusive.

SMILES	Pol kappa inh-1	POLI inh	WRN inhibitor	Pol eta inh-1	FEN1 inh	Pol beta inh	POLI cherry-pick	Pol eta inh-2	others
O=c1c(OC2OC(CO)C(O)C(O)C2OC2OC(CO)C(O)C(O)C2O)c(-c2ccc(O)cc2)oc2cc(O)cc(O)c12 (stereo not drawn)	50µM	28µM	–[11.6 µM]	11µM	?	22µM	?	?
Cc1ccc2nc(NC(=O)CSc3nccn3Cc3ccc(Cl)cc3)sc2c1	–	–	·	–	–	–	·	·
Cc1ccnc2nc(C(=O)Nc3nnc(-c4ccc(Cl)cc4)o3)nn12	?	?	–[11.6 µM]	?	–	?	42	?
Cc1ccc(NC(=O)CN2C(=O)N/C(=C\c3cccn3-c3ccc(C(=O)NS(C)(=O)=O)cc3)C2=O)cc1	·	·	·	·	·	·	·	?
COc1ccc2c(c1)cc1c(=O)n(CC(=O)NCc3ccco3)nc(C)n12	–	–	·	–	–	–	·	·
NS(=O)(=O)c1ccc(NC2=CC(=O)C(=O)c3ccccc32)cc1	–	?	?	?	–	?	?	?	GALK confirm=15µM;GALK redox cs=11µM;HEK293 viability=–
Cc1nc(Nc2nc3ccccc3o2)nc2c1CCCC2	·	·	·	·	·	·	·	·	HEK293 viability=–
CC(C)c1nc(SCC(=O)Nc2nccs2)c2ccccc2n1	–	?	?	32µM	–	25µM	53	76
CCOc1ccc(N2CC(c3nc4ccccc4n3CCCOc3ccccc3)CC2=O)cc1 (stereo not drawn)	–	–	·	–	–	–	·	·
CCc1ccc(NC(=O)Cn2nnc(C(=O)NCCc3ccccc3)c2N)cc1	–	–	·	–	–	–	·	·
Cc1cc(C)c(CN2C(=O)c3ccccc3S(=O)(=O)c3ccc(C(=O)OCC4CCCO4)cc32)c(C)c1 (stereo not drawn)	–	–	·	–	–	–	·	·
O=C(O)Cc1ccc(S(=O)(=O)N2CCCC2)s1	79µM	?	–	7.1µM	–	·	47	30	Pol kappa inh-2=12
Cc1cc(Cl)ccc1NS(=O)(=O)c1cc2[nH]c(=O)c(=O)[nH]c2cc1C	–	–	·	–	–	–	·	·
Cc1ccc(-n2c(C)nc3oc4ccccc4c(=O)c3c2=O)cc1	?	?	?	79µM	–	40µM	24	38
COc1ccc(Oc2c(OC)cc(NCc3ccc(CN)cc3)c3ncccc23)cc1	·	·	–[11.6 µM]	3.2µM	·	·	7.5	15	Pol kappa inh-2=3
O=C(O)CSc1nc2ccc(NC(=O)COc3ccc(Cl)cc3)cc2s1	?	79µM	·	11µM	–	25µM	67	30
Cc1ccc(S(=O)(=O)N(C)CCN(C)c2nc(-c3cccs3)nc3ccccc23)cc1	–	–	·	·	–	·	·	·
O=C(O)C1=CCC=CC1C(=O)O (stereo not drawn)	·	·	?	5µM	·	·	21	15	PGK validate=3.3µM
O=C(O)CCc1ccc(-c2ccccc2)n1CC(=O)O	–	?	–	–	–	–	·	·
Cc1cc(C)cc(N2Cc3ccccc3C2)c1	–	–	–	–	–	–	·	·
CC(=O)Nc1cc(C(=O)CSc2nnc(C3CC3)n2C2CC2)ccc1O	35µM	8.9µM	?	11µM	–	·	?	76
CCOC(=O)C1=C(C)N=c2s/c(=C/c3ccc(OCC(=O)O)cc3)c(=O)n2C1c1ccc(OC)cc1OC (stereo not drawn)	?	?	–	28µM	?	–	34	67	Pol kappa inh-2=30
Cc1nnc(NC(=O)CSCc2cc(=O)c3ccccc3[nH]2)s1	–	79µM	·	50µM	–	?	67	?
CN(C)C(=O)Nc1cnc2ccccc2c1	–	–	–	–	–	–	·	·
Cc1ccc(C(=O)N/C(=C\c2ccc(Cl)cc2)C(=O)NCCN2CCOCC2)cc1	–	–	–	–	–	–	·	·	GALK confirm=–;GALK redox cs=–;HEK293 viability=–
O=C(N/C=C/c1ccco1)NCc1ccccc1	35µM	?	?	18µM	?	16µM	27	27
O=C(COC(=O)c1ccc(F)cc1Cl)NCc1ccco1	?	22µM	–[11.6 µM]	40µM	–	·	60	?
CNS(=O)(=O)c1cccc(C(=O)OC2CCOC2=O)c1 (stereo not drawn)	–	–	–	–	–	–	·	·
Cc1ccc(C(=O)O)cc1-c1ccc(/C=C2/NC(=O)N(c3ccccc3)C2=O)o1	22µM	14µM	40µM	2.8µM	?	5.6µM	19	30	Pol kappa inh-2=19
